Measurements from PubChem BioAssay AID798 (PCMD, 2007).
Screen size: about 220,000 compounds; about 300 (0.14%) were called active. For the sample, actives were picked, then their nearest neighbours and some compounds at random. Values without a mark were called inactive.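 Rule for the calls: active = inhibition of at least 40%; inactive = inhibition below 40%.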

Target: Coagulation factor XI (Homo sapiens) (UniProt P03951)
Assay: factor XIa enzyme inhibition, large library – biochemical, 1536-well, primary screen (AID 798);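 note: fluorescence of freed AMC excited at 355 nm; 0% = enzyme without compound and 100% = no enzyme blank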
Settings: purified FXIa, Boc-Glu-Ala-Arg-AMC fluorogenic substrate; at 5 µM; active compounds read high

Coagulation factor XI (Homo sapiens), sequence (P03951 19-387 limits assumed): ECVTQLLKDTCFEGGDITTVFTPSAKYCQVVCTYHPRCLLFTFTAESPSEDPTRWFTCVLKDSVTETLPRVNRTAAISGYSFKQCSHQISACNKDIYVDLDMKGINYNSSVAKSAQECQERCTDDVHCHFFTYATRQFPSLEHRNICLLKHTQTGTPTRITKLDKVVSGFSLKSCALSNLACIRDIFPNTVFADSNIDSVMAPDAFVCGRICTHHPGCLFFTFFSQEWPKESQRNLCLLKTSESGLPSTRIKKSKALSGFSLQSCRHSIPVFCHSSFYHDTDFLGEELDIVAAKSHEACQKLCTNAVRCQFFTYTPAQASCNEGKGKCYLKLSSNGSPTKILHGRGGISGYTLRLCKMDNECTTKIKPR
Coagulation factor XI (Homo sapiens), sequence (P03951 388-625 limits assumed): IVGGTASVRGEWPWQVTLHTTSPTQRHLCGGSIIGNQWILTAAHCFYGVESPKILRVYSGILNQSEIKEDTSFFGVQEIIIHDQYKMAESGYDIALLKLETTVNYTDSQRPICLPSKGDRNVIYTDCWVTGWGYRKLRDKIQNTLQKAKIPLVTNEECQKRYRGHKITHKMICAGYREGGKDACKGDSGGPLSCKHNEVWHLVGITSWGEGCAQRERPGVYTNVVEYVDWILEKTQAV

Row | Compound | inhibition
1 | CCc1ccc(S(=O)(=O)Nc2ccc(C)c(NS(C)(=O)=O)c2)cc1 | 1.46%
2 | O=C(CSc1nnnn1-c1ccc(O)cc1)N1N=C(c2ccc3ccccc3c2)CC1c1ccccc1 (configuration not stated) | 8.65%
3 | COC(=O)c1sccc1NN1C(=O)c2ccccc2C1=O | 0.85%
4 | C#CCNc1ccc(C(=O)OCC)cc1 | 0.47%
5 | Cc1nc(N)[nH]c(=O)c1Oc1cccc(C(F)(F)F)c1 | -2.42%
6 | COC(=O)c1c(NC(=O)CCCC(=O)O)sc2c1CCCCC2 | -0.58%
7 | CCC(C)c1ccc(NC(=S)NCc2ccccn2)cc1 (configuration not stated) | -2.96%
8 | Cc1noc(C)c1COC(=O)COc1ccc(-c2ccccc2)cc1 | 9.94%
9 | C/C(=N/NC(=O)CC(=O)N/N=C(\C)c1ccc([N+](=O)[O-])cc1)c1ccc([N+](=O)[O-])cc1 | 0.21%
10 | O=C(NCC(=O)N(CC1CCCO1)C(C(=O)NC1CCCCC1)c1ccccc1)c1ccco1 (configuration not stated) | -1.28%
11 | CC(C)C(NC(=O)C1CCC(C(C)(C)C)CC1)C(=O)NCCCN1CCCCC1 (configuration not stated) | -3.84%
12 | CNc1ccc([N+](=O)[O-])cc1C(=O)O | -2.33%
13 | Oc1ccc2ccccc2c1N=Nc1nccs1 | 1.08%
14 | Cc1c(NC(=O)C(=O)N/N=C/c2cccs2)c(=O)n(-c2ccccc2)n1C | -2.28%
15 | CCCCCCCCn1c2c(c(=N)c3c1CCC3)CCCC2 | 1.52%
16 | Cc1cc(NC(=O)c2cccc(N3C(=O)CCC3=O)c2)no1 | 7.9%
17 | NC(=O)COC(=O)c1cc(S(=O)(=O)N2CCN(c3ccccc3)CC2)ccc1Cl | -1.04%
18 | O=c1nc(N/N=C/c2ccco2)cn[nH]1 | -0.64%
19 | COc1ccc(OC)c(C(=O)c2ccc(C(=O)N3CCN(Cc4csc(C)n4)CC3)cc2)c1 | 1.41%
20 | Cc1cnc(NC(=O)Cn2cnc3c2c(=O)n(C)c(=O)n3C)s1 | -1.78%
21 | CN(C)C(=S)Nc1ccc(Br)cc1Cl | 1.74%
22 | CC(=O)NC1(c2ccc(F)cc2)CCN(C(=O)c2c(F)cccc2F)CC1 | -6.45%
23 | Cc1ccc(C(=O)Nc2ccc(C)c(S(=O)(=O)N(C)C)c2)s1 | 6.45%

Row | Compound | inhibition
24 | Cc1ccccc1C(=O)Nc1ccc(N2CCCCCC2)cc1 | -3.76%
25 | Cc1ccc(Cl)c(OCC(=O)NN2CCN(C)CC2)c1 | -0.31%
26 | O=C(NC(=O)c1cc(OCC(F)(F)F)ccc1OCC(F)(F)F)Nc1ccccc1 | 10.4%
27 | Cc1ccc(C(=O)COC(=O)c2cccc(N3C(=O)c4c(C)nc5ccccc5c4C3=O)c2)cc1C | 8.56%
28 | C/C(=N/O)c1ccc(N2C(=O)C3C4C=CC(C3C2=O)C2C3C(=O)N(c5ccc(/C(C)=N/O)cc5)C(=O)C3C42)cc1 (configuration not stated) | -1.59%
29 | C=CCNC(=O)c1ccc2c3n(nc2c1)-c1ccc(C)cc1CO3 | 0.43%
30 | Cc1ccccc1Cn1c2ccccc2c2cnn(CC(=O)NCc3ccco3)c(=O)c21 | -0.28%
31 | Cc1ccc(C2CCN(C(=S)Nc3cccc(Cl)c3)C2)cc1 (configuration not stated) | -2.9%
32 | Cc1cccc(NC(=O)c2ccc3ccccc3n2)n1 | 0.23%
33 | CCOC(=O)c1ccccc1NC(=S)N1CCC(C(N)=O)CC1 | -1.65%
34 | O=C(CSc1ncn[nH]1)Nc1nc(-c2cccc([N+](=O)[O-])c2)cs1 | -0.78%
35 | COc1nc(NC2CCCCC2)nc(N2CCCCCC2)n1 | 5.12%
36 | C[C@H](NC(=O)c1nc[nH]c1C(=O)N[C@@H](C)C(=O)OC(C)(C)C)C(=O)OC(C)(C)C | 1.92%
37 | CCOc1ccc(Oc2nc(C)cc(OC)n2)nn1 | 4.79%
38 | COc1ccc(CN2C(=O)CC(Cc3ccc(C)cc3)C2=O)cc1OC (configuration not stated) | 16.3%
39 | CCN=c1sc(C(=O)Nc2ccccc2)c(C)n1CC | -2.02%
40 | CC(NC(=S)Nc1ccccc1)C1COc2ccccc2O1 (configuration not stated) | 3.5%
41 | Cc1c(C(=O)NC(=S)NCc2cccnc2)oc2ccccc12 | -1.74%
42 | CCOC(=O)C1=C(C)N=C2c3ccccc3C(=O)C2C1c1ccc(Br)cc1 (configuration not stated) | 5.54%
43 | Cc1cc(C(=O)CSc2nc(N)cc(=O)[nH]2)c(C)n1Cc1ccco1 | -4.8%
44 | COC(=O)c1ccc(S(=O)(=O)NCc2ccccc2)n1C | 13.2%
45 | Cc1nc(N)sc1N=Nc1c(C)n(C)n(-c2ccccc2)c1=O | 1.75%
46 | Cc1ccc(Sc2ccncc2S(N)(=O)=O)cc1 | 5.95%

Row | Compound | inhibition
47 | C#CCOCCOCCOCCNc1nc(N2CCN(C(=O)[C@H](CCC(=O)O)n3cc(C(N)CO)nn3)CC2)nc(N2CCN(C(=O)[C@H](CCCCN)n3cc(C(N)CC(C)C)nn3)CC2)n1 (some centres not stated) | 0.58%
48 | O=C(O)c1ccccc1OCc1ccccc1Cl | 1.64%
49 | O=C(O)CCN=C1CCc2ccccc2N1 | -7.58%
50 | Cc1cccc2c1-c1sc(C(=O)NCCCN3CCc4ccccc4C3)cc1CO2 | -4.99%
51 | CCOC(=O)COc1cc(O)c2c(=O)cc(-c3ccccc3)oc2c1 | 45% (active)
52 | Cc1nc2cc(NC(=O)Nc3cccc(F)c3)ccc2n1C | 43.8% (active)
53 | CCOC(=O)COc1cc(OCC(=O)OCC)c2c(=O)cc(-c3ccccc3)oc2c1 | -3.59%
54 | COc1cccc(/C=C/C(=O)Nc2ccc3c(c2)OCCO3)c1 | -8.27%
55 | CCOc1cc2c(Cl)ncnc2c(OCC)c1OCC | -5.65%
56 | O=C(Cn1cc(C(F)(F)F)ccc1=O)N/N=C/c1ccc(Cl)cc1Cl | 6.17%
57 | CC(C)C(O)C1CCN(Cc2nc(Cc3ccccc3Cl)no2)CC1 (configuration not stated) | -1.58%
58 | CCOC(=O)N1CCN(Cc2nc3ccc([N+](=O)[O-])cc3c(=O)n2-c2cccc(OC)c2)CC1 | -1.56%
59 | C/C(Cc1ccccc1)=N\NC(=O)CNC(=O)c1ccccc1Cl | 56.6% (active)
60 | C[N+]1(CC(O)COc2ccccc2)CCN(C(=O)c2ccc([N+](=O)[O-])cc2)CC1 (configuration not stated) | 0.51%
61 | CCOCCn1c(-c2ccccc2)nc2ccccc21 | 0.72%
62 | COc1ccc(SC[C@H](Cc2ccccc2)N2CCN(CCc3ccccc3)CCC2=O)cc1 | 0.67%
63 | COc1cc(-c2nnn(CC(=O)NCc3ccccc3)n2)cc(OC)c1OC | 3%
64 | CCc1cccc(CC)c1NC(=S)Nc1ccc2cn[nH]c2c1 | 0.17%
65 | COc1ccc(C(=O)NNC(=O)c2cc(C)[nH]n2)cc1 | 1.62%
66 | O=C(NCc1ccc(F)cc1)C1CCC(CNc2c(N3CCOCC3)c(=O)c2=O)CC1 (configuration not stated) | 1.9%
67 | CCOc1cc(CN2CCN(C(=O)CC(C)C)CC2)ccc1OC | -13.4%
68 | O=C(Nc1ccc(F)c([N+](=O)[O-])c1)C1CC(=O)N(Cc2ccccc2)C1 (configuration not stated) | -2.12%
69 | O=C(NCc1ccccc1Cl)NC(=O)c1csc([N+](=O)[O-])c1 | -0.45%

Row | Compound | inhibition
70 | CCOc1ccc(Br)cc1S(=O)(=O)N1CCC(C(=O)O)CC1 | -8.82%
71 | CN(C)/N=C/c1cc(Cl)cc([N+](=O)[O-])c1O | 2.99%
72 | Cc1cnc(NC(=O)c2ccccn2)s1 | -1.62%
73 | O=C(CNCc1ccc(F)cc1)Nc1ccccc1-c1ccccc1 | 5.85%
74 | O=C(COC(=O)C12CC3CC(CC(O)(C3)C1)C2)NC12CC3CC(CC(C3)C1)C2 | -0.93%
75 | COCCNC(=O)C(c1ccc(O)cc1)N(C(=O)CCC(=O)Nc1nccs1)c1ccc(C)cc1 (configuration not stated) | 1.25%
76 | COC(=O)CCCC1=CC2=CC(=O)C(C)(OC(=O)c3cccs3)C(=O)C2=CN1CC1CC1 (configuration not stated) | 0.2%
77 | O=C(Nc1ccc(Cl)cc1)Nc1ccc(Oc2cccnc2)nc1 | -6.3%
78 | COCCNC(=S)N1CCC(NC(=O)C23CC4CC(CC(C4)C2)C3)CC1 | -6.69%
79 | O=C(CNCCC1=CCCCC1)Nc1ccccc1N1CCCCCC1 | -2.46%
80 | CC(C)n1c(O)c(N=Nc2ccccn2)c2ccccc21 | 0.21%
81 | Nc1c(C(=O)O)cnn1-c1ccccc1 | 15.5%
82 | COC(=O)c1cc(C(=O)OCC(=O)Nc2cc(C)on2)cc([N+](=O)[O-])c1 | -14.4%
83 | O=C(Nc1ccc(Cl)cc1)Nc1ccc(C(=O)N2CCOCC2)cc1 | 4.9%
84 | CC1=NN(/C(=N\c2nnc(C)s2)Nc2ccccc2)[C@H](c2ccc(C)cc2)S1 | 0.56%
85 | CN1CCN(C(=O)CCc2ncc(C(F)(F)F)cc2Cl)CC1 | 7.14%
86 | Cc1ccc(OC(=O)CCC(=O)Nc2ccc(Br)cc2)cc1 | -1.21%
87 | Cc1nc2cc(NC(=O)NC3CC3)ccc2n1C | -5.28%
88 | COc1cc2[nH]c(=O)n(Cc3ccc(C(=O)NC4CCN(Cc5ccccc5)CC4)cc3)c(=O)c2cc1OC | -5.4%
89 | CC1=C(C(=O)N(C)C)C(c2ccccc2OC(F)F)NC(=O)N1 (configuration not stated) | 0.62%
90 | COc1ccccc1CN(C)c1nnnn1-c1ccccc1 | -0.22%
91 | COc1ccc(CNC(=O)COC(=O)/C=C/c2ccc(S(=O)(=O)N3CCOCC3)cc2)cc1 | -3.11%
92 | Cc1cccc(NC(=O)c2cc(N3C(=O)CCC3=O)ccc2Cl)n1 | 45.3% (active)
